# esBAF inh: Bmi1 luciferase reporter increase in mESCs, primary screen, esBAF inhibitor project, mouse ES cells, Bmi1 luciferase knock-in, single point; reporter increase, % at 12.5 µM; actives 2% (n = 350,000); AID 602393, 2012; 24 h; 100% = twice the neutral-well signal; in the data active = activation above about 40%; inconclusive = no clear call, values can overlap the other calls;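 note: 0% = median of the plate's neutral control wells and 100% = double that signal; a rise in the Bmi1 reporter signal indicates esBAF inhibition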
# MITF act: activators of MITF-driven TRPM1 promoter reporter, primary screen, cell-based, SK-MEL-5, luciferase, single point; SK-MEL-5 TRPM1-promoter luciferase, 24 h; % of positive control, neutral wells = 0; activation, % at 12.5 µM; actives 0.75% (n = 300,000); AID 588334, 2011;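 active = mean activation of at least 80% with every replicate also reaching 80%; inconclusive = mean reaches 80% but some replicate falls short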;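 note: 0% = neutral control wells and 100% = parthenolide positive control wells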
# Wnt act: Wnt/beta-catenin pathway activators, primary screen, cell-based, plate reader, single point; Wnt/beta-catenin reporter cell assay, activator; actives 1.2% (n = 300,000); activation, % at 9.35 µM; in the data active = activation above about 30%, passing the limit was not always enough; inconclusive = no clear call, values can overlap the other calls;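 note: 0% = neutral control wells and 100% = positive control wells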
# HSF-1 act: HSF-1 activators, primary screen, NIH3T3-HGL cells, MG132 stress, luminescence, single point. NIH3T3-HGL HSF-1 luciferase reporter, 8 h; 100% = twice DMSO control signal. actives 1.7% (n = 300,000). activation, % at 9 µM;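 active = mean replicate activation of at least 50% with a set share of replicates each reaching 50%; inconclusive = only one of those two conditions met; inactive = mean below 50% and too few replicates reaching it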;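 note: 0% = median of the neutral control wells and 100% = twice that signal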
# HSF1 inh: HSF1 inhibitors in luciferase reporter cells, primary screen, cell-based, NIH3T3, luminescence; NIH3T3-HGL HSE-luciferase, MG132-induced, luminescence 8 h; hits give low values; activity change, negative = inhibition, % at 7.5 µM (by protocol); actives 0.77% (n = 300,000);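 active = more than half of replicate wells show activity change below -50%, luminescence cut by over half; inconclusive = some wells, but at most half, below -50%; inactive = no replicate well below -50%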;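 note: luciferase reports HSF-1 transcriptional activity via heat shock element; 0% = median of DMSO wells and -100% = zero luminescence signal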
# * marks the source's active call; other numbers are inactive results; u = inconclusive; x = not tested or not shown. Only some compounds are listed: those with a hit (about 3.8% of all), similar ones and a draw of the others.
SMILES,esBAF inh,MITF act,Wnt act,HSF-1 act,HSF1 inh
Cc1noc(C)c1NC(=O)Nc1ccc2c(c1)CC(=O)N([C@H](C)CO)C[C@H](C)[C@H](CN(C)S(=O)(=O)c1c(C)noc1C)O2,-4,x,x,x,x
CCCNC(=O)c1cccc(COCC(F)(F)F)c1,-6,1,-2,-69,-63*
O=C(Nc1ccccc1)[C@@H]1[C@@H](CO)[C@@H]2Cn3c(cccc3=O)[C@H]1N2C(=O)c1ccccc1,-2,x,x,x,x
O=C(C[C@H]1C[C@H]2c3cc(NC(=O)Cc4ccncc4)ccc3O[C@H]2[C@@H](CO)O1)NCc1cc(F)ccc1F,2,x,x,x,x
COc1cccc(C2C(C(N)=O)=C(C)Nc3nc(-c4cccc(Cl)c4)nn32)c1 (stereo unspecified),-7,x,4,99*,41
Cc1cccc(N/C=C/c2onc(C)c2[N+](=O)[O-])c1,x,71,x,35,17
CCOC(=O)C1=C(c2ccccc2)NC(=O)NC1c1ccsc1 (stereo unspecified),-7,-5,0,-61,-51*
C[C@@H]1CN([C@@H](C)CO)C(=O)c2cc(NS(C)(=O)=O)ccc2O[C@@H]1CN(C)Cc1ccccc1,2,x,x,x,x
COc1ccc(/C=C/C(=O)c2ccc(Cl)cc2)c(OC)c1,13,-1,x,9,9
CC(=O)N1c2ccc3ccccc3c2C(C)CC12CCCCC2 (stereo unspecified),-2,8,x,24,2
COc1ccc(-c2nc3ccccc3n2OCC(=O)O)cc1,25,21,16,32,26
CCOc1ccc(CN(C(=O)c2cc3ccccc3oc2=O)C2CCS(=O)(=O)C2)cc1 (stereo unspecified),76*,46,3,13,1
Cc1ccc(C(=O)Nc2cc3c(oc2=O)CCCC3=O)cc1,x,x,34*,30,15
Cc1ccc(NC2CC(=O)N(Cc3ccccc3)C2=O)cc1 (stereo unspecified),14,-1,x,56*,24
C[C@@H]1CN([C@@H](C)CO)C(=O)c2cc(-c3ccc(C#N)cc3)cnc2O[C@@H]1CN(C)Cc1ccccn1,0,x,x,x,x
CN1[C@H](C(=O)NC2CCCCC2)[C@@H](CO)[C@@H]2Cn3c(ccc(/C=C/c4ccccc4)c3=O)[C@@H]21,5,x,x,x,x
COC(=O)C1CCN(C(=O)C2CCC(=O)N(CCc3cccc(F)c3)C2)CC1 (stereo unspecified),53*,19,3,-8,6
COc1ccc(-c2nc3ccc(C)cn3c2NCc2ccc3c(c2)OCO3)cc1,14,12,u,60*,14
COc1ccc2cc(CCC(C)=O)ccc2c1,58*,108*,2,30,18
CC1Cc2ccccc2N1C(=O)CO/N=C/c1ccc(OC(F)F)cc1 (stereo unspecified),x,-1,-3,-90,-88*
Cc1cccc2sc(NC(=O)c3ccc(Cl)s3)nc12,u,21,-2,32,11
COc1ccc(CC(=O)NCC2CCCN(Cc3ccc(OC(F)(F)F)cc3)C2)cc1 (stereo unspecified),0,x,0,10,-2
O=C(O)c1cnn(-c2nc(-c3cccc([N+](=O)[O-])c3)cs2)c1C(F)(F)F,-1,x,2,63*,18
C[C@@H]1CN([C@H](C)CO)C(=O)c2cc(Br)cnc2O[C@@H]1CN(C)CC1CCOCC1,4,x,x,x,x
C[C@@H]1CN([C@H](C)CO)C(=O)c2ccccc2-c2ccccc2CO[C@@H]1CN(C)S(=O)(=O)c1ccc(C#N)cc1,1,x,x,x,x
SMILES,esBAF inh,MITF act,Wnt act,HSF-1 act,HSF1 inh
CCc1ccc(NC(=O)CSc2ccc(-c3cccnc3)nn2)cc1,-7,2,3,-81,-76*
C[C@@H]1CN([C@@H](C)CO)C(=O)Cc2cc(NC(=O)Nc3ccc(F)cc3)ccc2O[C@@H]1CN(C)C(=O)Nc1ccccc1,-2,x,x,x,x
O=C1/C(=C\c2ccsc2)N2CCC1CC2,0,3,33*,-4,3
CC(=O)C1=C(O)C(=O)N(c2ccccn2)C1c1ccc(Cl)cc1 (stereo unspecified),47*,38,-1,6,3
C[C@@H]1CN([C@@H](C)CO)S(=O)(=O)c2ccc(-c3cccnc3)cc2O[C@@H]1CN(C)C(=O)c1ccc2c(c1)OCO2,-7,x,x,x,x
O=C(Nc1ccc(Cl)cc1)OCc1ccccn1,77*,x,54*,57*,42
O=[N+]([O-])c1ccc(N/N=C/c2c[nH]c3ccccc23)cc1,34,52,3,155*,103
Cc1ccc(C2C(C(=O)c3cccs3)=C(O)C(=O)N2c2cccc(C)n2)cc1 (stereo unspecified),x,x,34*,37,22
CO[C@@H]1CN(C)C(=O)c2ccc(NC(=O)C3CCC3)cc2OC[C@@H](C)N(S(=O)(=O)c2ccc(Cl)cc2)C[C@H]1C,10,x,x,x,x
O=S(=O)(Nc1ccc2c(c1)nc1n2CCN(Cc2ccccc2)C1)c1ccc(Cl)cc1,0,x,x,67*,35
CC1(C)CC(=O)C=C(NC2=CC3OC(c4ccccc4)OCC3OC2=O)C1 (stereo unspecified),x,-70,-3,116*,77
CCOc1ccc(Nc2oc(-c3ccc(Cl)cc3)nc2C#N)cc1,67*,x,u,22,12
C/C(=N\O)c1sc(-c2ccccc2)nc1C,x,36,64*,72*,41
COc1ccc(N2CCN(C(=O)Cn3nnc(-c4cccs4)n3)CC2)cc1,-7,-11,x,-1,1
Cc1ccc(NC(=S)c2nc3ccccc3[nH]2)c(C)c1,x,73,x,72*,26
O=C(CN1CCOCC1)N[C@@H]1CC[C@@H](CCNC(=O)C2CCCC2)O[C@H]1CO,-9,x,x,x,x
Cc1ccc([N+](=O)[O-])cc1-c1ccc(/C=C(\C#N)c2[nH]nc(N)c2C#N)o1,83*,43,u,x,x
COc1cccc(NC(=O)Nc2cc(C)ccc2F)c1,61*,x,x,8,10
O=C(Oc1ccccc1N1CCOCC1)c1sccc1Br,3,x,45*,10,5
CCCCCN(C(=O)CCC(=O)OCC(=O)NCCc1ccccc1)c1c(N)n(CCCC)c(=O)[nH]c1=O,3,x,-1,x,x
COCCCNC(=S)Nc1ccc(C)cc1,-4,-1,0,-3,-9
CC(=O)Nc1ccc(S(=O)(=O)Nc2nc3ccccc3nc2Nc2ccc3ccccc3c2)cc1,x,-14,-1,106*,54
O=C(C[C@@H]1CC[C@@H]2[C@H](COC[C@H](O)CN2Cc2ccncc2)O1)NCc1ccccc1Cl,-7,x,x,x,x
CC(C)NC(=O)N(C)C[C@@H]1OCCCC[C@@H](C)Oc2ccc(NS(=O)(=O)c3ccc(F)cc3)cc2C(=O)N([C@H](C)CO)C[C@H]1C,0,x,x,x,x
O=C1NC(Cc2c[nH]c3ccccc23)C(=O)N1Cc1ccccc1 (stereo unspecified),-1,-13,-8,-3,-1
SMILES,esBAF inh,MITF act,Wnt act,HSF-1 act,HSF1 inh
Cc1ccc(C)c(N2CCN(C3CCCCC3NS(=O)(=O)c3ccccc3)CC2)c1 (stereo unspecified),-5,-7,x,6,1
O=C(c1ccncc1)N1CCN(c2ccc(F)cc2)CC1,-5,-10,x,-73,-66*
CC1(C(=O)NS(=O)(=O)c2cccc(C#N)c2)CCN1C(=O)C1CCCCC1 (stereo unspecified),0,x,35*,x,x
CC(C)Sc1nc2ccccc2n1CC(N)=O,-2,x,44*,10,-3
COC(=O)c1ccc(N2CCCCC2)c(N)c1,58*,88*,16,40,8
Cc1ccc(CC(=O)O/N=C(\N)c2ccccn2)cc1,15,28,40*,45,17

# Screening results: PubChem BioAssay, Broad Institute
